From PubChem BioAssay
Most compounds without a hit are left out; they make up all but 19% or so of the library.
HT1080NT lethal: qHTS for induction of synthetic lethality in tumor cells producing 2HG: qHTS for the HT-1080-NT fibrosarcoma cell line | 1.6% of 360,000 active | HT-1080-NT fibrosarcoma viability, CellTiter-Glo ATP luminescence, 48 h | Potency, µM (highest dose often 46.1 µM), without a hit: top-dose activity, negative = less viability, hits mostly cytotoxic;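 note: NT is the 2HG producing partner of a matched IDH1 knockdown line; potency is the fitted concentration of half-maximal effect; 0% = DMSO-treated cells and -100% = media-only wells without cells; nearly all actives have a fitted effect of over 55% in size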
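Luminescent CellTiter-Glo readout after 48 hours of compound exposure at 37 degrees C defined viability of HT-1080-NT cells. Activity was normalized to DMSO wells and cell-free media wells; concentration-response curves were fitted and assigned curve classes.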
DT40 TDP1 CPT: qHTS for Inhibitors of human tyrosyl-DNA phosphodiesterase 1 (TDP1): qHTS in cells in presence of CPT; chicken DT40 Tdp1-/-;hTDP1 cells + 20 nM CPT, ATP luminescence, 48 h; Potency, µM (titrated, usually from 46.2 µM), inactives show top-dose activity change, negative = growth inhibition, actives largely listed as inhibitors; 12% of 420,000 active; AID 686979, 2013; note: potency is the fitted concentration of half-maximal effect; nearly all actives have a fitted effect of over 55% in size
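Chicken DT40 Tdp1-/- cells stably complemented with human TDP1 were seeded at 400 cells/well in medium containing 20 nM camptothecin, exposed to pin-transferred compounds, and grown at 37 °C for at least 48 hr. Viability was read as ATP luminescence.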
ELG1 DNA repair: qHTS screen for small molecules that inhibit ELG1-dependent DNA repair in human embryonic kidney (HEK293T) cells expressing luciferase-tagged ELG1 | 2.3% of 330,000 active | Potency, µM (series often up to 46.1 µM), without a hit: at the highest dose activity change, negative = inhibition, usual class: inhibitors | HEK293T ELG1-luciferase reporter, luminescence, 16 h; DNA damage induced by 5-fluorouridine; note: potency is the fitted concentration of half-maximal effect; nearly all actives have a fitted effect of over 55% in size
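Luminescence from the luciferase reporter, measured 30 min after ONE-Glo reagent at room temperature, was the read-out. Beforehand, 2,000 cells per well were exposed for 16 hr at 37 °C to 5-fluorouridine together with compound or vehicle.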
DT40 TDP1 no CPT: qHTS for Inhibitors of human tyrosyl-DNA phosphodiesterase 1 (TDP1): qHTS in cells in absence of CPT | Potency, µM (top dose mostly 46.2 µM), for the others: at the highest dose activity change, negative = growth inhibition, usual class: inhibitors | AID 686978, 2013 | DT40 Tdp1-/- hTDP1 cells, no CPT, ATP luminescence, 48 h | 15% of 420,000 active; note: potency is the fitted concentration of half-maximal effect; nearly all actives have a fitted effect of over 55% in size
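Stably hTDP1-transfected Tdp1-null chicken DT40 cells were treated with library compounds minus camptothecin and grown for at least 48 hr at 37 °C, after which cellular ATP was quantified by luminescence.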
HT1080 IDH1KD tx: qHTS for induction of synthetic lethality in tumor cells producing 2HG: qHTS for the HT-1080-IDH1KD cell line; 2% of 360,000 active; HT-1080 IDH1 knockdown viability, ATP luminescence, 48 h; AID 686971, 2013; Potency, µM (titrated, usually from 46.1 µM), for inactives: at the highest dose activity, negative = toxicity, most hits filed as cytotoxic;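 note: potency is the fitted concentration of half-maximal effect; 0% = DMSO wells and -100% = cell-free medium wells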
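Using the IDH1-knockdown HT-1080 line run in the same batch and compound series as the NT line, viability after 48 h at 37 °C was determined by CellTiter-Glo luminescence and expressed as % activity.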
IL1B secr inh: qHTS for Inhibitors of Inflammasome Signaling: IL-1-beta AlphaLISA Primary Screen; THP-1 LPS/ATP IL-1B secretion, AlphaLISA, 16 h; stronger effect = lower value; activity change, % at 57.5 µM; 4.7% of 360,000 active; in the data active = activity change below about -50%; inconclusive = mostly about -30% to -49%
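THP-1 cells pretreated 1 hr with compounds (up to 57.5 uM final), then stimulated with LPS (250 ng/mL final) plus ATP (1.25 mM final); secreted IL-1B measured by AlphaLISA after 16 hr, decreased signal indicating inhibition.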
Starred values were filed as active, the others as inactive; ? = inconclusive; nt = no result shown; ! = not confirmed by another sample. Unless noted, calls come from the whole dose curve; as a rule, active = well fitted curve in the direction sought with a large enough effect; inconclusive = small, poorly fitted or top-dose-only effect, or another doubt; inactive = no such curve, though single readings can be large; an effect the other way counts as inactive or inconclusive. Unless noted, % is set by controls: 0 for no effect and ±100 for the full control effect.

SMILES	HT1080NT lethal	DT40 TDP1 CPT	ELG1 DNA repair	DT40 TDP1 no CPT	HT1080 IDH1KD tx	IL1B secr inh
CCN(CC)CCNC(=O)c1cc2c(s1)-c1ccccc1SC2	?	23µM*	-1%	16µM*	?	-9
N#Cc1cccc(NC(=O)CNc2cccc(S(=O)(=O)N3CCCCC3)c2)c1	?	?	?	?	-23%	-8
Nc1[nH]c(C(=O)c2ccccc2)c(-c2ccc(Cl)cc2)c1C(=O)NCc1ccccc1	0%	-7%	nt	-16%	12%	12
Cc1cc(Nc2ccc(Cl)cc2)nc(NCc2ccccc2)n1	?	7.3µM*	-1%	8.2µM*	?	?
CCCCN(CCCNC(=O)c1cc(Nc2ccc(OC)c(OC)c2)nc2ccccc12)c1ccccc1	nt	15µM*	nt	13µM*	nt	nt
COc1cccc(Nc2nc(-c3cccs3)nc3ccccc23)c1	16µM*	?	23µM*	23µM*	?	-58*
COc1ccc(C(C)C)cc1S(=O)(=O)Nc1cccnc1	?	?	nt	9%	3%	-28
C/C(=N\NC(=O)CSCc1ccc([N+](=O)[O-])cc1)c1cccc(Br)c1	-12%	10µM*	?	18µM*	-7%	-8
CC(O)(c1cccc(F)c1)c1nc(-c2ccc(S(C)(=O)=O)cc2)cs1 (centres undefined)	-9%	16µM*	nt	13µM*	-21%	7
CC(C)c1noc(-c2ccccc2OCC(=O)Nc2ccc([N+](=O)[O-])cc2)n1	nt	-4%	nt	-13%	nt	nt
O=C(CCCCCNC(=O)N1CCn2c1nc1ccccc12)N[C@@H](C(=O)O)c1ccccc1	6%	6%	2%	-5%	0%	27
CCN(Cc1cccs1)C(=O)CN1C(=O)NC2(CCCc3ccccc32)C1=O (centres undefined)	-1%	21µM*	12%	-19%	-5%	-28
Cc1ccc2[nH]c3nc(N/N=C/c4cccc(O)c4)nnc3c2c1	-29%	-9%	7%	-1%	?	21
Nc1ncnc2c1ncn2[C@@H]1O[C@H](CNC(=O)[C@@H](N)Cc2ccc(C(F)(F)F)cc2)[C@@H](O)[C@H]1O	-1%	8%	?	-3%	-3%	19
CCCSc1nnc(NC(=O)Nc2ccccc2)s1	-9%	?	?	16µM*	0%	0
COc1ccc(CCNC(=O)CCCCCn2c(=O)[nH]c3cc(OC)c(OC)cc3c2=O)cc1OC	nt	-18%	nt	?	nt	nt
COc1ccc(C(=O)C/C(=C\C(=O)c2ccc(C)cc2)c2ccccc2)cc1	?	18µM*	-14%	23µM*	-29%	-24
O=C(CSc1nccn1Cc1ccc(F)cc1)Nc1ccc(F)cc1F	-3%	-23%	23µM*	-25%	-8%	0
CN(/N=C/c1cccc(Br)c1)C1=NS(=O)(=O)c2ccccc21	19%	?	?	23µM*	25%	?
CN(C(=O)CN(c1ccccc1)S(=O)(=O)c1ccc(F)cc1)C1CCS(=O)(=O)C1 (centres undefined)	3%	-6%	?	-7%	6%	16
Cc1cccc(N2CCN(C(=O)CCn3c(=S)[nH]c4cc5c(cc4c3=O)OCO5)CC2C)c1 (centres undefined)	-8%	16µM*	10µM*	23µM*	1%	0
CC(C(=O)NCc1ccccc1)n1c(CSCCOc2ccccc2)nc2ccccc21 (centres undefined)	16%	?	nt	?	4%	6
Cc1ccc(Cc2c(C(C)(C)C)nc3cc(C)c(Br)c(C)n23)cc1	-2%	?	nt	?	-6%	77
C[C@H](O)[C@@H]1C(=O)N2CCc3c([nH]c4ccccc34)[C@@H]2C[C@@H]1N(C)C(=O)Nc1cc(Cl)cc(Cl)c1	16µM*	29µM*	nt	?	?	?
Oc1cccc(-c2c3nc(c(-c4cccc(O)c4)c4ccc([nH]4)c(-c4cccc(O)c4)c4nc(c(-c5cccc(O)c5)c5ccc2[nH]5)CC4)C=C3)c1	nt	27µM*	nt	19µM*	nt	nt
SMILES	HT1080NT lethal	DT40 TDP1 CPT	ELG1 DNA repair	DT40 TDP1 no CPT	HT1080 IDH1KD tx	IL1B secr inh
CCOC(=O)c1c(C)nc2sc3c(=O)n(-c4ccc(C(C)=O)cc4)cnc3c2c1-c1ccc(OC)cc1	12%	-113%	3%	16µM*	16%	37
CC[C@@]1(c2cccc(C)c2)C(=O)N(C(=O)OC)N1C(=O)OC	9%	18µM*	?	18µM*	11%	-88*
Cc1cc(C)cc(-c2nnc(SCC(=O)Nc3cc(C)on3)o2)c1	-10%	-1%	1%	-22%	-3%	9
O=C(CSc1n[nH]c(-c2ccccc2Cl)n1)N1CCN(c2ccccc2F)CC1	nt	-22%	nt	?	nt	nt
COC(=O)c1ccc(CNC(=O)C2CCC(=O)N(CCN3CCOCC3)C2)cc1 (centres undefined)	9%	-2%	-10%	-12%	7%	-11
Cc1cc(F)ccc1NC(=O)C1CCC(CNS(=O)(=O)c2ccc3c(c2)CCCC(=O)N3)CC1 (centres undefined)	nt	?	nt	-28%	nt	nt
Cc1ccc(C(=O)NCCc2nnc3n2CCN(Cc2ccc4ccccc4c2)CC3)c(C)c1	nt	7%	nt	?	nt	nt
O=C(Nc1ccc(F)cc1)C1CCCN(S(=O)(=O)c2ccc3[nH]c(=O)ccc3c2)C1 (centres undefined)	4%	?	13%	?	3%	5
O=C(COC(=O)c1ccc(C(F)(F)F)cc1)NC(=O)C1CCCCC1	nt	-15%	nt	-11%	nt	nt
Cc1ccc2c(c1)[C@@H]1CN(C)CC[C@@H]1N2S(=O)(=O)c1ccc(F)cc1	-2%	?	16%	?	-9%	-10
Cc1[nH]c2ccccc2c1C(=O)CN1CCCCC1CCO (centres undefined)	-7%	?	1%	16µM*	-3%	11
CCN(c1ccccc1)S(=O)(=O)c1ccc2[nH]cc(C(=O)NC3CCCCC3)c(=O)c2c1	nt	?	nt	15µM*	nt	nt
COc1ccc(-c2nc3cnc(N4CCOCC4)nc3n(CCc3ccccc3)c2=O)cc1	nt	-4%	nt	18%	nt	nt
COc1ccccc1N1CCN(/N=C/c2cccc(OC)c2O)CC1	5%	-17%	?	?	7%	0
